# Measured values taken from PubChem BioAssay AID1851 (National Center for Advancing Translational Sciences (NCATS), 2009).
# Where “and” joins values, the source holds several entries; their conditions need not be identical. Equal values may be shown once. About 5,800 (36%) of roughly 16,000 compounds were called active. About 23% were inconclusive and are not listed. The list shows a part of the results. Unmarked numbers belong to inactive results. Calls come from the whole dose curve; as a rule, active = well fitted curve in the direction sought with a large enough effect; inconclusive = small, poorly fitted or top-dose-only effect, or effect the other way; inactive = no such curve, though single readings can be large or run the other way.
# Target: Cytochrome P450 2C19 (Homo sapiens) (UniProt P33261)
# Experiment: Cytochrome panel assay with activity outcomes
# Settings: recombinant CYP, pro-luciferin dealkylation, luminescence, p450-cyp2c19; series mostly up to 57.1 µM
# % is set by controls: 0 for no effect and ±100 for the full control effect.
# Chain of Cytochrome P450 2C19 (Homo sapiens) (P33261 whole entry, looked up): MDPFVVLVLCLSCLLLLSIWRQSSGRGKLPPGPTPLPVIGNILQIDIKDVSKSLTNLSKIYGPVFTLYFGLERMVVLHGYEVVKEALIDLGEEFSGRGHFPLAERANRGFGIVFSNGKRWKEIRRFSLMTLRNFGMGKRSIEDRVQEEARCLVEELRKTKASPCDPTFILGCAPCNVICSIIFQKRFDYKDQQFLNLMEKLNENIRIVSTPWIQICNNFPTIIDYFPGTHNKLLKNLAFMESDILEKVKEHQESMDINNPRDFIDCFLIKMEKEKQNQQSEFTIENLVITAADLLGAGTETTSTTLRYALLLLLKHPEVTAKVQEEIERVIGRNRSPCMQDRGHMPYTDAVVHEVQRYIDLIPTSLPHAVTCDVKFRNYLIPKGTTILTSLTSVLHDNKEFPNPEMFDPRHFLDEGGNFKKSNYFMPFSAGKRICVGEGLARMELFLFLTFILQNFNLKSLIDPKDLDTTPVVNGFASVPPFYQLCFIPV
SMILES,AC50,"activity, negative = inhibition"
Nc1nc(Br)c2ccccc2c1-c1ccc(F)cc1,2.82 µM (active),–
C[C@H]1C[C@H]2[C@H]3CCC4=CC(=O)C=C[C@@]4(C)[C@]3(F)[C@H](O)C[C@]2(C)[C@@]1(O)C(=O)COP(=O)(O)O,–,18.4% [at 11.4 µM]
CN(C)CCN1C(=O)C(O)=C(C(=O)c2cc3ccccc3o2)C1c1ccccn1 (configuration not stated),inactive,–
CC(C)[C@H](CO)Nc1nc(Nc2cc(N)cc(Cl)c2)c2ncn(C(C)C)c2n1,inactive,–
CCOc1cc(NC(=S)NCC2CCCO2)c(OCC)cc1NC(=O)c1cccc(C)c1 (configuration not stated),11.2 µM (active),–
Cc1ccc2cc(C(=O)O)c(C)nc2c1,inactive,–
COc1ccc(C(=O)N2CCC3(CC2)CN(c2ccncc2)C3)cc1,inactive,–
O=C(NCc1cccnc1)c1sc2cc(Cl)ccc2c1Cl,2 µM (active),–
Cc1cccc(NC(=O)NNC(=O)c2cc(-c3ccccc3Cl)nc3ccccc23)c1,3.16 µM (active),–
CCn1c(O)c(/C=N/N=C2CCCC2)c2ccc(C3=NNC(=O)CC3)cc21,inactive,–
Fc1ccc(-c2[nH]ncc2-c2nnnn2-c2ccccc2)c(F)c1,0.631 µM (active),–
CCn1c(COc2ccc(C)cc2)nnc1SCc1ccc(C#N)cc1,15.8 µM (active),–
CCN1CCN(CCCNC(=O)c2cc3cc4ccc(OC)cc4nc3o2)CC1,inactive,–
COc1ccc(-c2ccc(C(=S)N3CCN(C(C)=O)CC3)o2)cc1,15.8 µM (active),–
CCOC(=O)/C(C(N)=NCCCO)=C(/O)c1ccccc1,inactive,–
Cc1ccc(S(=O)(=O)Nc2nc(C)c(NC(=O)Nc3ccc(Cl)cc3Cl)s2)cc1,14.1 µM (active),–
COC(=O)c1sc2ccccc2c1-n1cccc1C(=O)C(=O)Nc1ccc(Cl)cc1,5.01 µM (active),–
COc1ccc(-c2ccc3c(n2)CCCN3C[C@H](O)CN2CCCc3nc(-c4ccc(Br)cc4)ccc32)cc1,–,0.393% [at 11.4 µM] and -39.5% [at 11.4 µM]
Cc1ccc(NC(=S)N2CCN(C(=O)C3CCCO3)CC2)c(C)c1 (configuration not stated),inactive,–
COc1ccc2[nH]cc(CCNc3ncncc3-c3ccccc3C)c2c1,0.0501 µM (active),–
CCOC(=O)c1cccc(NC(=O)COc2ccc([N+](=O)[O-])cc2)c1,3.55 µM (active),–

SMILES,AC50,"activity, negative = inhibition"
Cc1nc(SCC(=O)c2ccc(Cl)s2)c2oc3ccccc3c2n1,0.178 µM (active),–
Clc1ccc([C@H](Cn2ccnc2)OCc2csc3c(Cl)cccc23)c(Cl)c1,0.251 µM (active),–
CCn1c(SCC(=O)c2ccc3ccccc3c2)nnc1-c1cccs1,0.708 µM (active),–
Nc1nc2c(c(=O)[nH]1)CN(CCCN1CCOCC1)CN2,–,24.4% [at 11.4 µM]
COc1ccc([C@H]2Sc3ccccc3N(CCN(C)C)C(=O)[C@H]2OC(C)=O)cc1,inactive,–
O=C(N/N=C/c1ccc(Cl)cc1Cl)Nc1ccccc1,2.82 µM (active),–
COCCn1c(=O)c(C)nc2cnc(Nc3cccc(OC)c3)nc21,inactive,–
Cc1ccc(C)c(S(=O)(=O)N2CCC(c3nc4c(nnn4Cc4ccc(F)cc4)c(=O)[nH]3)CC2)c1,4.47 µM (active),–
CCC/C=C(\CCC)C(NP(=O)(c1ccccc1)c1ccccc1)c1ccc(-c2ccccc2)cc1 (configuration not stated),7.94 µM (active),–
FC(F)(F)c1ccccc1-c1ccc2ncnc(N3CCOCC3)c2c1,0.631 µM (active),–
CC(C)NC(=O)N1CCCC2(CCN(S(=O)(=O)c3ccccc3)CC2)C1,inactive,–
CCOC(=O)c1c(C)nc2sc3c(=O)n(-c4ccc(C(C)=O)cc4)nnc3c2c1-c1ccc(Cl)cc1,inactive,–
CCN(CC)S(=O)(=O)c1cccc2c(N(C)C)cccc12,3.98 µM (active),–
Cc1ccc(S(=O)(=O)O[C@@H]2[C@H]([C@@H]3COC(C)(C)O3)O[C@H]3OC(C)(C)O[C@@H]32)cc1,–,45.2% [at 11.4 µM]
CCOC(=O)C(C)Sc1ncc(OC)c(Sc2ccc(Cl)cc2)n1 (configuration not stated),3.55 µM (active),–
CCOCC(=O)Nc1c(C(=O)Nc2ccccc2OC)oc2ccccc12,inactive,–
CCC/C=C(\CCC)C(NS(C)(=O)=O)c1ccccc1 (configuration not stated),7.94 µM (active),–
CCOc1ccccc1C1C(C(N)=O)=C(C)Nc2nc(-c3ccc(OC)cc3)nn21 (configuration not stated),10 µM (active),–
CN(C)C(=O)c1ccc(-c2nccc(NCc3cccnc3)n2)cc1,inactive,–
CN(NC(=O)NN)c1ncc(C(F)(F)F)cc1Cl,10 µM (active),–
N/N=C1/CC(=O)NC(=O)N1,–,-9.46% [at 11.4 µM]

SMILES,AC50,"activity, negative = inhibition"
C=CCN(CC=C)CC(O)Cn1c2ccccc2c2ccccc21 (configuration not stated),0.562 µM (active),–
Clc1cccc(Nc2nnc(-c3ccccc3)c3ccccc23)c1,0.794 µM (active),–
CCOc1cc(S(=O)(=O)N(Cc2ccccc2)Cc2ccccc2)c(OCC)cc1-n1cnnn1,11.2 µM (active),–
CCN(CC)CCOc1ccc2nc(N(C)C)sc2c1,inactive,–
Cc1c(NC(=O)Cn2ccc([N+](=O)[O-])n2)c(=O)n(-c2ccccc2)n1C,inactive,–
Cc1cnc(CNc2ccnc(-c3ccccc3C(F)(F)F)n2)cn1,inactive,–
COC(=O)[C@@]1(Cc2ccccc2)[C@H]2c3cc(C(=O)N4CCCC4)n(Cc4c(CO)[nH]cc(C)c4=O)c3C[C@H]2CN1C(=O)c1ccccc1,10 µM (active),–
CC(=O)OC[C@H]1O[C@@H](O/N=C\[C@@H](C)[C@H](OCc2ccccc2)C(C)C)[C@H](OC(C)=O)[C@@H](OC(C)=O)[C@H]1OC(C)=O,–,12.9% [at 11.4 µM]
NCCSSCCN,inactive,–
O=C(CCNS(=O)(=O)c1cccs1)N1CCc2ccccc2C1,2.24 µM (active),–
COc1ccc(-c2nc(N)c3ncn([C@H]4O[C@@H](CO)[C@@H](O)[C@@H]4O)c3n2)cc1,–,31.6% [at 11.4 µM]
Cc1ccc(CNC(=O)C2CCC(=O)N2C2CCCCC2)cc1 (configuration not stated),3.16 µM (active),–
CN(Cc1cc2ccccc2[nH]c1=O)S(C)(=O)=O,inactive,–
COC(=O)Cn1c(=N)n(CCN2CCCCC2)c2ccccc21,inactive,–
O=C(COc1ccc(Br)cc1)Nc1ccc([N+](=O)[O-])cn1,2.82 µM (active),–
Cc1ccccc1-c1nc(CS(=O)CC(=O)NCCN2CCN(Cc3ccccc3)CC2)c(C)o1 (configuration not stated),17.8 µM (active),–
COc1ccc(OC)c(NC(=O)c2cc3n(n2)C(C(F)(F)F)CC(c2ccc4c(c2)OCO4)N3)c1 (configuration not stated),inactive,–
N#Cc1cccc(NC(=O)N2CC3(CCN(C(=O)c4cnccn4)CC3)C2)c1,inactive,–
COc1ccc(OC)c(C2C3=C(COC3=O)Nc3cc4c(cc32)OCO4)c1 (configuration not stated),1.12 µM (active),–
COc1ccc(Oc2nccc(-c3ccc(F)cc3)c2C#N)cc1,inactive,–
